DAX1 inh-1: DAX1 (NR0B1) inhibitors on StAR promoter, primary screen, cell-based, luminescence, SF-1 (NR5A1), full-length DAX-1 | HEK293T StAR-luciferase reporter, SF-1/DAX-1 repression relief | inhibition, % at 6.8 µM | actives 1.1% (n = 370,000) | AID 652010, 2013;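 active = inhibition above the mean over all tested compounds plus 3 SD, cut at about 3.6% in these data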;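 also: higher inhibition means more luminescence from relief of DAX-1 repression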
hgDAF12 agonist: H. glycines DAF-12 receptor agonists, primary screen, cell-based, luminescence, HEK293, GAL4 fusion, UAS-luciferase. Nuclear hormone receptor DAF-12 (Heterodera glycines), GAL4 fusion. HEK293 GAL4-hgDAF12 UAS-luciferase reporter, agonist luminescence; normalized to butyrate control. activation, % at 6.8 µM. actives 1.8% (n = 370,000);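 active = activation above a cutoff set at the mean of all screened compounds plus 3 SD, cut at about 10% in these data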
ssDAF-12 act: S. stercoralis DAF-12 nuclear receptor activators, primary screen, cell-based, luminescence, HEK293, GRIP1 co-expression, lit1-tk-luc | Nuclear hormone receptor DAF-12 (Strongyloides stercoralis) | HEK293 ssDAF-12/GRIP1 lit1-tk-luc reporter; % of 3 µM dafachronic acid response | activation, % at 6.8 µM | actives 1% (n = 370,000) | AID 652126, 2013;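 active = activation above the mean over all tested compounds plus 3 SD, cut at about 0.9% in these data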
hcDAF-12 act: H. contortus DAF-12 nuclear receptor activators, primary screen, cell-based, luminescence, HEK293, lit1-tk-luc reporter. actives 1.4% (n = 370,000). activation, % at 6.8 µM. HEK293 hcDAF-12 lit1-tk-luc reporter; 0% DMSO, 100% Δ7-dafachronic acid;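 active = activation above the mean of all tested compounds plus 3 SD, cut at about 5.5% in these data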
DAX1 inh-2: DAX1 (NR0B1) inhibitors, primary screen, cell-based, HEK293, Gal4-DAX1, luciferase luminescence. HEK293 Gal4-DAX1 luciferase reporter. AID 504766, 2011. inhibition, % at 6.75 µM. actives 0.99% (n = 340,000). Nuclear receptor subfamily 0 group B member 1 (Homo sapiens), P51843;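 active = inhibition above the mean over all tested compounds plus 3 SD, cut at about 4.2% in these data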;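 also: inhibition shows as a rise in luminescence from relieved DAX1 repression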
Target sequence (P51843 207-470 limits assumed): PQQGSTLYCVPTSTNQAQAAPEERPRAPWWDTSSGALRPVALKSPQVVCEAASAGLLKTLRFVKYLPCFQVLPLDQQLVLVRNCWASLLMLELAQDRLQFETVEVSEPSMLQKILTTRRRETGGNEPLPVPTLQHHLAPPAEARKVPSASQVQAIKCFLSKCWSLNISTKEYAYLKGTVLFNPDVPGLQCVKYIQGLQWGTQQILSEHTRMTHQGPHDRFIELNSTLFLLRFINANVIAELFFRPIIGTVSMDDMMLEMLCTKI
A number is an active result; i = inactive; nt = no result shown. A selection: hits, their analogues and other compounds. The true share with any hit is near 4.1%.

SMILES | DAX1 inh-1 | hgDAF12 agonist | ssDAF-12 act | hcDAF-12 act | DAX1 inh-2
COc1ccc(N2CCN(CCNS(=O)(=O)c3c(C(C)C)cc(C(C)C)cc3C(C)C)CC2)cc1 | i | i | i | i | nt
CCn1c(Cc2cccs2)nnc1SCC(=O)Nc1ccccc1-c1ccccc1 | i | i | i | i | nt
Cc1cc(C(=O)Nc2ccc3[nH]ccc3c2)no1 | i | 11.0 | i | i | i
Cc1csc(SCc2nnc(-c3ccc(Cl)cc3)o2)n1 | i | i | i | i | i
COc1ccc(NC(=O)CCNC(=O)N2CC(=O)Nc3ccccc32)cc1 | i | i | i | i | i
CCN(CC(=O)NCc1ccc(Cl)cc1)C(=O)c1ccc(S(=O)(=O)N(C)C)cc1 | i | i | i | i | i
CN1/C(=C\C=C2/SC(=S)NC2=O)C(C)(C)c2ccccc21 | i | i | i | i | i
Cc1nc2nc(-c3ccccc3)nn2c(C)c1C | i | 10.5 | i | i | i
O=C(CSc1nnc(Cc2cccs2)n1-c1ccc(Cl)cc1)Nc1ccc(OCc2ccccc2)cc1 | i | i | i | i | nt
Cc1ccc(Cc2c(-c3ccc(Cl)cc3)nc3cc(C)c(Br)c(C)n23)cc1 | 4.1 | i | 1.2 | i | nt
Nc1ccccc1-c1nc2ccccc2[nH]c1=O | i | i | i | i | i
C=CCn1cnc2c(nnn2Cc2ccc(F)cc2)c1=O | i | i | i | i | 4.6
CSc1nnc2c(n1)c(C)nn2-c1ccc(C)cc1 | i | i | 1.3 | i | i
COc1cc(OC)c(NC(=O)CCCn2c(=O)oc3ccccc32)cc1Cl | i | i | i | i | i
Cc1ccc(OCC(=O)Nc2ccccc2[N+](=O)[O-])c(Br)c1 | i | i | 1.0 | i | i
COc1ccc(Nc2nc3ccc(OC)cc3s2)cc1 | i | 12 | i | i | i
O=C1c2cc(O)cc(O)c2C(=O)c2c1cc(O)c([C@@H](CO)CCO)c2O | i | i | i | 6.1 | i
O=C(Nc1ccc(F)c(Cl)c1)C1Cc2c(-c3ccc4c(c3)OCO4)ccnc2O1 (centres undefined) | i | i | i | i | nt
CCCCCNC(=O)C(c1ccc(-c2ccccc2)cc1)n1c(=O)c(-c2cc3ccccc3[nH]2)nc2ccccc21 (centres undefined) | i | i | 1.2 | 6.0 | nt
Cc1ccc(-c2cc(C(=O)NN=Cc3ccc(F)cc3)[nH]n2)cc1C | i | 11 | i | i | nt
Cc1ccc(NC(=O)CN2CCC(NC(=O)Cc3ccccc3)CC2)c(C)c1 | i | i | 1.2 | i | i
Nn1c(SCC(=O)N2c3ccccc3Sc3ccc(Cl)cc32)nnc1-c1n[nH]c2c1CCC2 | i | i | i | i | nt
COC(=O)[C@]12C[C@H](CC(=O)NCCc3ccccc3OC)C(=O)N(Cc3ccc(Cl)cc3Cl)C1=C[C@H](COCc1ccccc1)O[C@@H]2C | i | i | i | i | nt
Clc1ccc(Nc2ncnc3c2cnn3-c2ccccc2)cc1 | i | i | i | i | i
CCOC(=O)c1sc(NC(=O)CSc2ncccn2)nc1C | i | i | i | i | i
COc1ccc(OC)c(S(=O)(=O)N2CCCC(C(=O)Nc3c(C)n(C)n(-c4ccccc4)c3=O)C2)c1 (centres undefined) | i | i | i | i | nt
O=C(Oc1ccccc1N1C(=O)C2CC=CCC2C1=O)c1ccc(Br)cc1 (centres undefined) | i | i | 1.2 | i | i
O=C(OC12CCCN(C1)/C(=C/c1ccncc1)C2)C1CCCCC1 (centres undefined) | i | i | i | i | nt
CCOc1ccc(NC(=O)Nc2ccccc2SC)cc1 | i | 11.3 | i | i | 4.5
